In PubChem BioAssay (NCATS):
Records with an inconclusive call do not appear. Entries that show only a call come without a potency. Active and inactive are the calls of the source. Unless noted, the call rests on the fitted dose curve; in most records, active means well fitted curve in the direction sought with a large enough effect; inconclusive means small, poorly fitted or top-dose-only effect, or another doubt; inactive means no such curve, though single readings can be large; an effect the other way counts as inactive or inconclusive.

Tests used:
[1] = qHTS for Inhibitors of Cell Surface uPA Generation: Validation Assay (AID 493164)
Outline: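 RAW 264.7 cells (4000/well) were plated overnight, then exposed for 18 h at 37 C, 5% CO2 to compounds in a 7-point 1:5 titration (2.45 nM–38.3 uM final). Intracellular ATP was read by ATP-Lite luminescence.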

[2] = biological target: Galactokinase (Homo sapiens) (UniProt P51570); test: qHTS Validation Assay for Inhibitors of Human Galactokinase (GALK) (AID 493189)
Outline: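 Luminescence from leftover ATP (Kinase-Glo Plus, 10 min) served as read-out after a 1 h room-temperature reaction of 5 nM GALK, 100 uM galactose and 35 uM ATP at pH8.0.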

[3] = Validation screen for small molecules that induce DNA re-replication in SW480 colon adenocarcinoma cells (AID 504364)
Outline: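 250 cells/well; compound pinned in; 48 hr, 37 C, 5% CO2; Hoechst added, 40 min; nuclear fluorescence imaged, 405 ex / 500-530 em; re-replication scored as increase in high-intensity nuclei.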

[4] = biological target: Peptidyl-prolyl cis-trans isomerase NIMA-interacting 1 (Homo sapiens) (UniProt Q13526); test: qHTS Validation Assay to Find Inhibitors of Pin1 (AID 504536; active means well fitted inhibition curve with a large enough effect in the polarisation, with a control signal flat, not every such curve was filed as active; the % refers to the polarisation)
Outline: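 Fluorescence polarization competition: compounds (titration) displace HiFluor-488-labeled Pin1-1b peptide from Pin1 (0.3 uM final) in pH 7.5 HEPES buffer with DTT, 10 min at room temperature; %Activity normalized to no-enzyme wells, curves fitted.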

[5] = biological target: Phosphoglycerate kinase, glycosomal (Trypanosoma brucei brucei) (UniProt P07378); test: qHTS Validation Assay to Find Inhibitors of Phosphoglycerate Kinase (AID 504547)
Outline: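 Inhibition of the enzyme is judged by a Kinase-Glo Plus luminescent signal following a one-hour incubation at room temperature. Because 1,3-BPG is unstable, it is made in situ by GAPDH at 100nM final; no-PGK wells define the baseline.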

[6] = biological target: phosphoglycerate mutase (Leishmania major) (UniProt Q4Q090); test: qHTS Validation Assay to Find Inhibitors of Phosphoglycerate Mutase (AID 504548); further: series mostly up to about 58 µM
Outline: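 Lm PGAM at 1.25 nM final with substrate in 100 mM TEA pH 7.6, 5 mM MgCl2, 0.01% Tween-20; 45 min at room temperature. Kinase-GloPlus added, 10 min, end-point luminescence read.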

[7] = qHTS for Inhibitors of ATXN expression: Validation of Cytotoxic Assay (AID 588349); further: potency means the concentration at half of the fitted maximal effect
Outline: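 Read-out: ATP-based luminescence (CellTiter Glo) reflecting viability of HEK293 cells after 72 hr incubation at 37 degrees C with a concentration series of each compound.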

[8] = qHTS for Inhibitors of ATXN expression: Validation (AID 588378); further: series mostly up to about 57 µM; nearly all actives have a fitted effect of over 75% in size
Outline: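 Cells: HEK293-ATXN2-FFLuc, phenol-red free DMEM, 2 h attachment. Compound pin-transfer, 24 h, 37 degrees C, 5% CO2. CellTiter-Fluor 30 min, Ex405/Em525; Bright-Glo 5 min, luminescence 2 s exposure.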

[9] = biological target: Ubiquitin carboxyl-terminal hydrolase 1 (Homo sapiens) (UniProt O94782); test: Inhibitors of USP1/UAF1: Pilot qHTS (AID 504865); further: nearly all actives have a fitted effect of over 35% in size; further: potency means the concentration at half of the fitted maximal effect
Outline: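 1nM USP1/UAF1 + cpd, 15 min RT; start w/ Ub-Rho 150nM final; kinetic FL 480/540 nm, 6 reads q60 s. Buffer 50mM HEPES pH 7.8, 0.5mM EDTA, 1mM TCEP, 0.01% Tween-20, 0.1 mg/ml BSA.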

[10] = biological target: DNA dC->dU-editing enzyme APOBEC-3G (Homo sapiens) (UniProt Q9HC16); test: qHTS for inhibitors of Vif-A3G interactions: Validation (AID 588379)
Outline: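 HeLa cells stably expressing Vif and A3G-eYFP, 700 cells/well, incubated overnight at 37 deg C, then exposed to compound overnight at 37 deg C. Inhibition of Vif-mediated degradation read as increased yellow fluorescence (Ex 488/Em 500-530) by laser-scanning cytometry.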

Peptidyl-prolyl cis-trans isomerase NIMA-interacting 1 (Homo sapiens), sequence (Q13526 whole entry, looked up): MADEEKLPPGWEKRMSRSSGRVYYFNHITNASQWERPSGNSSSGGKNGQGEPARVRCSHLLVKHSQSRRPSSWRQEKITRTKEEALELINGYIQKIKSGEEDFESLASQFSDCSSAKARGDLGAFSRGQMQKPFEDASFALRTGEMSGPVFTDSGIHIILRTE
Galactokinase (Homo sapiens), sequence (P51570 whole entry, looked up): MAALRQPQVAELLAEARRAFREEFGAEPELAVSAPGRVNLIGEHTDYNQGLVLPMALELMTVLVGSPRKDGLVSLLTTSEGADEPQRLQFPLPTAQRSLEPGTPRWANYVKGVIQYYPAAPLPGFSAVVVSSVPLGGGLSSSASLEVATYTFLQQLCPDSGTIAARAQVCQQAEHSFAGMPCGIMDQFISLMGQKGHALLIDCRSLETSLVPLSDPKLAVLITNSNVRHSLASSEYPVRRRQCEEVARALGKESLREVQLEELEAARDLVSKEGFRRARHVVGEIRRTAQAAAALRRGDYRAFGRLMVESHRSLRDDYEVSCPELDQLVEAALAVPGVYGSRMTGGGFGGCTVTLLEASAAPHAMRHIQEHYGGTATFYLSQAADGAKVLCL
Phosphoglycerate kinase, glycosomal (Trypanosoma brucei brucei), sequence (P07378 whole entry, looked up): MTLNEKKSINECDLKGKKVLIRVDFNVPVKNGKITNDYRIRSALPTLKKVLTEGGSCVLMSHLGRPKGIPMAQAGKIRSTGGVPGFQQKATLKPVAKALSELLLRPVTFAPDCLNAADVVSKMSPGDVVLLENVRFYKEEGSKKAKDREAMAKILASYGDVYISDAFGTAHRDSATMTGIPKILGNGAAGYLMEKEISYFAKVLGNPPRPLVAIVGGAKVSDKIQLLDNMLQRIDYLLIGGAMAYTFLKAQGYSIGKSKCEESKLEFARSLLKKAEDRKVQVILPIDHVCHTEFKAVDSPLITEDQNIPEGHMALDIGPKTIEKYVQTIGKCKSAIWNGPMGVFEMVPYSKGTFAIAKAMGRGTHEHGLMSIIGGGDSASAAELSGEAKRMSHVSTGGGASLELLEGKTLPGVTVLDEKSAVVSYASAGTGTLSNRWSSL
DNA dC->dU-editing enzyme APOBEC-3G (Homo sapiens), sequence (Q9HC16 whole entry, looked up): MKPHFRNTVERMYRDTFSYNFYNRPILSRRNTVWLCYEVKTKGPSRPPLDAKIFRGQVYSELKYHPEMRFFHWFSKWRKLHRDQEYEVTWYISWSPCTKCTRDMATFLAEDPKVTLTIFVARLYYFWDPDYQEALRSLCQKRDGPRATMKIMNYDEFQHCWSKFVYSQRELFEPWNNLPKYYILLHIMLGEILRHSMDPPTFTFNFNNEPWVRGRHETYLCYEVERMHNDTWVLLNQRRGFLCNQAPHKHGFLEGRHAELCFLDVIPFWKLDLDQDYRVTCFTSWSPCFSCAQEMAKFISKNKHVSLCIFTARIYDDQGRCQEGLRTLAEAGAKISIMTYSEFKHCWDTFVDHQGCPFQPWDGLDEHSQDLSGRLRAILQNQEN
Ubiquitin carboxyl-terminal hydrolase 1 (Homo sapiens), sequence (O94782 whole entry, looked up): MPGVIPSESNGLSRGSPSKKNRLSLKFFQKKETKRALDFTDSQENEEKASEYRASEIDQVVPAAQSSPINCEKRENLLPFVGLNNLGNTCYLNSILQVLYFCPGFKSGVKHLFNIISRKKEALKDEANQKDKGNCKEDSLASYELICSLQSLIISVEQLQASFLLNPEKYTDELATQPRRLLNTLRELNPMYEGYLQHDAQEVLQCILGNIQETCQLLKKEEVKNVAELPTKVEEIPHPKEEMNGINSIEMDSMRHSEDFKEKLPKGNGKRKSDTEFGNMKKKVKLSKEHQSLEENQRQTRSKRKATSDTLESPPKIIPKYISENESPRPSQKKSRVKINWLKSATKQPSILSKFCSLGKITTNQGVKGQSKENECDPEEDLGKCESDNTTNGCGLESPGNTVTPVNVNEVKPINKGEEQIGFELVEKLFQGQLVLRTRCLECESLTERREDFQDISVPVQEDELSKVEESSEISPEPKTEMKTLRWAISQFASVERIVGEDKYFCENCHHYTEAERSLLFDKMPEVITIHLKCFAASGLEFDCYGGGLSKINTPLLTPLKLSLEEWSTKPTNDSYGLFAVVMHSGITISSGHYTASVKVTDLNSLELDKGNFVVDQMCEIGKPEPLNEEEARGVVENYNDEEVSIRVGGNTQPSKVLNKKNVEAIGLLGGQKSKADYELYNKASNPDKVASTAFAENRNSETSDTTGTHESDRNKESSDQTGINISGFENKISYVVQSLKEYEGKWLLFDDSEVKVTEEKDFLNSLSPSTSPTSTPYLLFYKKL
phosphoglycerate mutase (Leishmania major), sequence (Q4Q090 1-553): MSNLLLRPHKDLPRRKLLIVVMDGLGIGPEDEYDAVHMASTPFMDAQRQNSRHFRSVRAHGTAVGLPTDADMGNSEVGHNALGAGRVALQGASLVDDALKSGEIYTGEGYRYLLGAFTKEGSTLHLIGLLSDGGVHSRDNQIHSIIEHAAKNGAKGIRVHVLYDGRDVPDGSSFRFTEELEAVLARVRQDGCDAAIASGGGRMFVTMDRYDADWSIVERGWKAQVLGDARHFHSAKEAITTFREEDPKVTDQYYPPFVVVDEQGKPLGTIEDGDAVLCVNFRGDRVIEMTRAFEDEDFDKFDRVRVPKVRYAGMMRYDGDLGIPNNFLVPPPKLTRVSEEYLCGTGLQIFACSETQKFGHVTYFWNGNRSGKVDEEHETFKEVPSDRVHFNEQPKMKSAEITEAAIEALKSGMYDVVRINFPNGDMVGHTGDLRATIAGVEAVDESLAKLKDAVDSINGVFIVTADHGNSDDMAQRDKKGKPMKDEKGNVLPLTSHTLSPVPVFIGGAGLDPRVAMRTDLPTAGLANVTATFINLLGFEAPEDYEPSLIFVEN

Compound | outcome [1] | outcome [2] | outcome [3] | outcome [4] | outcome [5] | outcome [6] | Potency [7] | outcome [8] | Potency [9] | outcome [10]
NCCCC(N)(C(=O)O)C(F)F (centres undefined) | inactive | inactive | inactive | inactive | inactive | inactive | inactive | inactive | – | –
O=c1n(CCCN2CCN(c3cccc(Cl)c3)CC2)nc2ccccn12 | inactive | inactive | inactive | inactive | inactive | inactive | inactive | inactive | – | –
Cc1cnc(NC(=O)C2=C(O)c3ccccc3S(=O)(=O)N2C)s1 | inactive | inactive | inactive | inactive | inactive | inactive | inactive | inactive | – | –
NS(=O)(=O)c1cc2c(cc1Cl)NC=NS2(=O)=O | inactive | inactive | inactive | inactive | inactive | inactive | inactive | inactive | – | –
Cc1ccc(N(CC2=NCCN2)c2cccc(O)c2)cc1 | inactive | inactive | inactive | inactive | inactive | inactive | – | – | – | –
Oc1ccc(C2CNCCc3c2cc(O)c(O)c3Cl)cc1 (centres undefined) | inactive | inactive | inactive | inactive | inactive | inactive | inactive | inactive | – | –
NNCCc1ccccc1 | inactive | inactive | inactive | inactive | inactive | inactive | inactive | inactive | – | –
N[C@@H]1CONC1=O | inactive | inactive | inactive | inactive | inactive | inactive | inactive | inactive | – | –
CN1CCN(CCCN2c3ccccc3Sc3ccc(C(F)(F)F)cc32)CC1 | inactive | inactive | inactive | inactive | inactive | inactive | 28.2 µM (active) | – | 50.1 µM (active) | –
O=NN(CCCl)C(=O)NCCCl | inactive | inactive | inactive | inactive | inactive | inactive | inactive | inactive | inactive | –
CCCC(CCC)C(=O)O | inactive | inactive | inactive | inactive | inactive | inactive | inactive | inactive | inactive | –
NCCc1ccc(O)c(O)c1 | inactive | inactive | inactive | inactive | inactive | – | – | – | – | –
Cc1[nH]c(=O)c(C#N)cc1-c1ccc2nccn2c1 | inactive | inactive | inactive | inactive | inactive | inactive | – | – | – | –
Cc1cn[nH]c1 | inactive | inactive | inactive | inactive | inactive | inactive | inactive | inactive | inactive | –
Cn1cnc([N+](=O)[O-])c1Sc1ncnc2nc[nH]c12 | inactive | inactive | inactive | inactive | inactive | inactive | inactive | inactive | inactive | –
O=c1[nH]cnc2[nH]ncc12 | inactive | inactive | inactive | inactive | inactive | inactive | inactive | inactive | inactive | –
CC(C)(C)NCC(O)c1ccc(O)c(CO)c1 (centres undefined) | inactive | inactive | inactive | inactive | inactive | inactive | inactive | inactive | – | –
CCCCNc1cc(C(=O)O)cc(S(N)(=O)=O)c1Oc1ccccc1 | inactive | inactive | inactive | inactive | inactive | inactive | inactive | inactive | – | –
CC(C)NCC(O)COc1ccc(COCCOC(C)C)cc1 (centres undefined) | inactive | inactive | inactive | inactive | inactive | inactive | inactive | inactive | – | –

Compound | outcome [1] | outcome [2] | outcome [3] | outcome [4] | outcome [5] | outcome [6] | Potency [7] | outcome [8] | Potency [9] | outcome [10]
Nc1ccc(S(=O)(=O)Nc2ccnn2-c2ccccc2)cc1 | inactive | inactive | inactive | inactive | inactive | inactive | inactive | inactive | inactive | –
O=C1CCc2cc(OCCCCc3nnnn3C3CCCCC3)ccc2N1 | inactive | inactive | inactive | inactive | inactive | inactive | inactive | inactive | inactive | inactive
CCC(C)N(C)C(=O)c1cc2ccccc2c(-c2ccccc2Cl)n1 (centres undefined) | inactive | inactive | inactive | inactive | inactive | inactive | inactive | inactive | – | –
Nc1nc2ccc(OC(F)(F)F)cc2s1 | inactive | inactive | inactive | inactive | inactive | inactive | inactive | inactive | inactive | inactive
CNC[C@H](O)c1cccc(O)c1 | inactive | inactive | inactive | inactive | inactive | inactive | inactive | inactive | inactive | –
Cc1ccccc1C(OCCN(C)C)c1ccccc1 (centres undefined) | inactive | inactive | inactive | inactive | inactive | inactive | inactive | inactive | – | –
CC(=O)Oc1ccccc1C(=O)O | inactive | inactive | inactive | inactive | inactive | inactive | inactive | inactive | – | –
Nc1nc2c(ncn2COCCO)c(=O)[nH]1 | inactive | inactive | inactive | inactive | inactive | inactive | inactive | inactive | – | –
c1ccc([C@H]2CN3CCSC3=N2)cc1 | inactive | inactive | inactive | inactive | inactive | inactive | inactive | inactive | – | –
CC(C[N+](C)(C)C)OC(N)=O (centres undefined) | inactive | inactive | inactive | inactive | inactive | inactive | inactive | inactive | – | –
O=C1CCC(N2C(=O)c3ccccc3C2=O)C(=O)N1 (centres undefined) | inactive | inactive | inactive | inactive | inactive | inactive | inactive | inactive | – | –
C[C@]12CCC(=O)C=C1CC[C@@H]1[C@@H]2[C@@H](O)C[C@@]2(C)[C@H]1CC[C@]2(O)C(=O)CO | inactive | – | – | inactive | inactive | inactive | inactive | inactive | – | –
CCOC(=O)C1=C[C@@]2(CC)CCCN3CCc4c(n1c1ccccc41)[C@H]32 | – | – | – | – | – | – | – | – | – | inactive
CC(C)C[C@H](NC(=O)[C@@H](O)[C@H](N)Cc1ccccc1)C(=O)O | – | inactive | inactive | inactive | inactive | inactive | – | inactive | – | inactive
OC(CCN1CCCCC1)(c1ccccc1)C1CC2C=CC1C2 (centres undefined) | inactive | – | – | inactive | inactive | inactive | – | – | – | –
CCOC(=O)N1CCC(=C2c3ccc(Cl)cc3CCc3cccnc32)CC1 | inactive | inactive | – | inactive | inactive | inactive | inactive | inactive | – | inactive
Cc1cc2c(C(C)C)c(O)c(O)c(C=O)c2c(O)c1-c1c(C)cc2c(C(C)C)c(O)c(O)c(C=O)c2c1O | inactive | – | – | – | – | – | – | – | – | inactive
C#Cc1cccc(Nc2ncnc3cc(OCCOC)c(OCCOC)cc23)c1 | – | – | – | – | – | – | – | – | inactive | –
CCCc1nn(C)c2c(=O)[nH]c(-c3cc(S(=O)(=O)N4CCN(C)CC4)ccc3OCC)nc12 | – | – | – | – | – | – | – | – | inactive | –

Compound | outcome [1] | outcome [2] | outcome [3] | outcome [4] | outcome [5] | outcome [6] | Potency [7] | outcome [8] | Potency [9] | outcome [10]
C1COC(NC(C2CC2)C2CC2)=N1 | inactive | inactive | inactive | inactive | inactive | inactive | inactive | inactive | – | inactive
OC(CN1CCC(Cc2ccc(F)cc2)CC1)c1ccc(Cl)cc1 (centres undefined) | inactive | inactive | inactive | inactive | inactive | – | inactive | inactive | – | –
Clc1cccc(Cl)c1NC1=NCCN1 | inactive | inactive | inactive | inactive | inactive | inactive | inactive | inactive | – | inactive
CCOC(=O)C1=C[C@]2(CC)CCCN3CCc4c(n1c1ccccc41)[C@@H]32 | inactive | inactive | inactive | inactive | inactive | inactive | inactive | inactive | – | –
Cc1cccc(-c2[nH]c(C(C)(C)C)nc2-c2ccc3nccnc3c2)n1 | inactive | – | – | inactive | inactive | inactive | inactive | – | – | –
NC[C@H](O)c1ccc(O)c(O)c1 | inactive | inactive | inactive | inactive | – | inactive | inactive | inactive | – | –
CCCc1nc2c(C)cc(-c3nc4ccccc4n3C)cc2n1Cc1ccc(-c2ccccc2C(=O)O)cc1 | – | – | – | – | – | – | – | – | 50.1 µM (active) | –
CC(c1cc2ccccc2s1)N(O)C(N)=O (centres undefined) | – | – | – | – | – | – | – | – | inactive | –
O=C(O)COCCN1CCN(C(c2ccccc2)c2ccc(Cl)cc2)CC1 (centres undefined) | inactive | – | – | inactive | inactive | inactive | inactive | inactive | – | –
NC(N)=NC(=O)c1nc(Cl)c(N)nc1N | inactive | inactive | inactive | inactive | inactive | inactive | inactive | inactive | – | inactive
CCN(c1ccccc1)c1cc(NC)[n+](C)c(C)n1 | – | – | – | – | – | – | – | – | – | inactive
CCn1cc(C(=O)O)c(=O)c2cc(F)c(N3CCNC(C)C3)c(F)c21 (centres undefined) | inactive | inactive | inactive | – | inactive | inactive | inactive | inactive | – | –
NC(=O)c1cnccn1 | inactive | inactive | inactive | inactive | inactive | inactive | inactive | inactive | – | –
Cc1ccc2c(c1)C(=O)[C@@]1(O)CCN(c3ccccc3)C1=N2 | – | – | – | – | – | – | – | – | – | inactive
O=C(Nc1nc2ccccc2n1CCN1CCOCC1)c1cccc([N+](=O)[O-])c1 | inactive | – | – | inactive | inactive | inactive | inactive | inactive | – | –
Nc1ncnc2nc(-c3ccc(N4CCOCC4)nc3)cc(-c3cccc(Br)c3)c12 | inactive | – | – | inactive | inactive | inactive | inactive | inactive | – | –
CCN(CC)CCCC(C)Nc1ccnc2cc(Cl)ccc12 (centres undefined) | inactive | – | inactive | inactive | inactive | inactive | – | – | – | –
N=c1nc(N2CCCCC2)cc(N)n1O | inactive | inactive | inactive | inactive | inactive | inactive | inactive | inactive | – | inactive
